The results in this text go back to paper PMC7862700, “An all-to-all approach to the identification of sequence-specific readers for epigenetic DNA modifications on cytosine”.

What all share (assay): DAPPL (digital affinity profiling via proximity ligation, sequencing); 10 mM Tris-HCl pH 7.5, 50 mM NaCl, 1 mM DTT, 4% glycerol, room temperature, 30 min; GST-TFs on glutathione beads, 16-mer random dsDNA library, 0.1% formaldehyde crosslink after washing; high values mean tight binding
One assay concerns the target T1, FEV (Homo sapiens, UniProt Q99581 1-238).
T1 sequence: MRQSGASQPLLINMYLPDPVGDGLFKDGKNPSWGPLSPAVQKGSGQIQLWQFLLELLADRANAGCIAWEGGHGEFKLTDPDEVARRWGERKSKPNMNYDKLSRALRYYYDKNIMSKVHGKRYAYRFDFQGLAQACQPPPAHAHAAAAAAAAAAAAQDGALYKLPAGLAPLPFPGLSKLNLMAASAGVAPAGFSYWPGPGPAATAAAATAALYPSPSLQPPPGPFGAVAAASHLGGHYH
To be noted: protein: recombinant; tags: N-terminal GST; dsDNA, one strand shown. Put shortly: (§1)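 Human transcription factors fused to GST were expressed in yeast, captured on glutathione beads, given DNA barcodes and pooled with a GST-only negative control. Pools were incubated with 200 nmole of a 16-mer random double-stranded DNA library in Tris/NaCl/DTT/glycerol buffer at room temperature for 30 min. They were then washed, crosslinked with 0.1% formaldehyde, proximity-ligated (BsaI/T4 ligase, 1 h, 37 °C), PCR-amplified and sequenced on an Illumina NextSeq500. Binding signal is each 6-mer's read frequency for a factor divided by its frequency for the GST control.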

The target in the next assay is ETV5 (Homo sapiens, UniProt P41161 1-510). To be noted: protein: recombinant; tags: N-terminal GST; dsDNA, one strand shown. The gist of the method: as §1
The target of the next assay is HSF1 (Homo sapiens, UniProt Q00613 1-529). To be noted: protein: recombinant; tags: N-terminal GST; chain copies: 3; dsDNA, one strand shown. The gist of the method: as §1
Another assay concerns the target T2, SPIC (Homo sapiens, UniProt Q8N5J4 1-248).
T2 sequence: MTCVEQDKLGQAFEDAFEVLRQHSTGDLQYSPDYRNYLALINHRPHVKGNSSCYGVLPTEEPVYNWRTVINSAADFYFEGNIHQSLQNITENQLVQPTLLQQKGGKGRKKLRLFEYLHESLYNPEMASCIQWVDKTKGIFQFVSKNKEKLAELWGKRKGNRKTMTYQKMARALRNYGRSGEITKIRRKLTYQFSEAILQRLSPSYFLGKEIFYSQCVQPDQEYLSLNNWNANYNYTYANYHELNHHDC
To be noted: protein: recombinant; tags: N-terminal GST; dsDNA, one strand shown. Put shortly: as §1

The next assay concerns the target ELF4 (Homo sapiens, UniProt Q99607 1-663). To be noted: protein: recombinant; tags: N-terminal GST; dsDNA, one strand shown. The gist of the method: as §1
The target of a further assay is T3, ELK4 (Homo sapiens, UniProt P28324-2 1-405).
T3 sequence: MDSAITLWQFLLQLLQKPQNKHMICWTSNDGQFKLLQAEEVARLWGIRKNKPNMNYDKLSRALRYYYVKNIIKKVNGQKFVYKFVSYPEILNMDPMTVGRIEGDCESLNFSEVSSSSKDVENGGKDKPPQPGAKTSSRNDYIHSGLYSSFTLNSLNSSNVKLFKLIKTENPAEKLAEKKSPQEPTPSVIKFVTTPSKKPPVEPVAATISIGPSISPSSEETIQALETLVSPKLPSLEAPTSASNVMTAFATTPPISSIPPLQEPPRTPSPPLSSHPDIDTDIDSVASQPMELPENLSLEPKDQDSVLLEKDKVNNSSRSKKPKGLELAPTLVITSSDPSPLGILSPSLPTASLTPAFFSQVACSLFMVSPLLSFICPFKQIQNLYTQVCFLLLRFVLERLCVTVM
As to conditions: protein: recombinant; tags: N-terminal GST; dsDNA, one strand shown. Put shortly:
as §1

In another assay the target is T4, ETV2 (Homo sapiens, UniProt O00321 1-342).
T4 sequence: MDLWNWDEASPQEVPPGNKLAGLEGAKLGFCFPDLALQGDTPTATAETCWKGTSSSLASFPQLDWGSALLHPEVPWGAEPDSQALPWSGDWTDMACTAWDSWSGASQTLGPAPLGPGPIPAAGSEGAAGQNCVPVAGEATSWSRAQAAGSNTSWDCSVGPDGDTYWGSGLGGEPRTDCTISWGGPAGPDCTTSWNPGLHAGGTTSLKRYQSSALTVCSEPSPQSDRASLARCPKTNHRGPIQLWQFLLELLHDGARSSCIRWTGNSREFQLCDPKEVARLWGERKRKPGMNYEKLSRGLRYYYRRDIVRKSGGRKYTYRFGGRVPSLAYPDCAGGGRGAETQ
As to conditions: protein: recombinant; tags: N-terminal GST; dsDNA, one strand shown. The gist of the method:
as §1

The next assay addresses T5, ELF3 (Homo sapiens, UniProt P78545 1-371).
T5 sequence: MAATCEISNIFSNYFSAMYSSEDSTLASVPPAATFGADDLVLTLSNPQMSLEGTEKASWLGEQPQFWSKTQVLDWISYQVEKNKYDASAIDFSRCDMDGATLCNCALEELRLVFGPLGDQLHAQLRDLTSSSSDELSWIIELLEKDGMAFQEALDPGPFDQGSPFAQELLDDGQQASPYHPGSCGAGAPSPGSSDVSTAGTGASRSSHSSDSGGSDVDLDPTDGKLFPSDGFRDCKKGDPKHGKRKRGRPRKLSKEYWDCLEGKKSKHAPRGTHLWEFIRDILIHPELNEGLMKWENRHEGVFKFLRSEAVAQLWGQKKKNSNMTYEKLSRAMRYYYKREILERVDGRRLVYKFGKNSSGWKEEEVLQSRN
As to conditions: protein: recombinant; tags: N-terminal GST; dsDNA, one strand shown. The gist of the method: as §1

The next assay deals with CRX (Homo sapiens, UniProt O43186 1-299). To be noted: protein: recombinant; tags: N-terminal GST; dsDNA, one strand shown. Put shortly:
as §1

A further assay has as its target ETV1 (Homo sapiens, UniProt P50549 1-477). To be noted: protein: recombinant; tags: N-terminal GST; dsDNA, one strand shown. Put shortly: as §1
For another assay, the target named is T6, ERF (Homo sapiens, UniProt P50548 1-548).
T6 sequence: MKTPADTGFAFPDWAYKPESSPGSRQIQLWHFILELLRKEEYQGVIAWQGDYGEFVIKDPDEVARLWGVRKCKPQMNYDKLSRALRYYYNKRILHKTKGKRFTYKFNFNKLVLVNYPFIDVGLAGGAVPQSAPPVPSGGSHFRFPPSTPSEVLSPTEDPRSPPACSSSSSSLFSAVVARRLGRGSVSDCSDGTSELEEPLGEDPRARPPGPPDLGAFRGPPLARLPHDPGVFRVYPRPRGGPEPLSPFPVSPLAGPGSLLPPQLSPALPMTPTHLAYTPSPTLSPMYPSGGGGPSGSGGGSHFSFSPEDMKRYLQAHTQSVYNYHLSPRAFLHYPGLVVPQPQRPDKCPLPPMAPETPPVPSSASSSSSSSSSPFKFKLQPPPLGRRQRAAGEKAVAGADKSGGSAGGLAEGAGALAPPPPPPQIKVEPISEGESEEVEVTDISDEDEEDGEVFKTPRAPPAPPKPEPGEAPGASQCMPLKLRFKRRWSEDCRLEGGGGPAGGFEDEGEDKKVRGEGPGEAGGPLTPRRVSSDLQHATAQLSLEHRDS
As to conditions: protein: recombinant; tags: N-terminal GST; dsDNA, one strand shown. The gist of the method:
as §1

Another assay deals with T7, ETV3L (Homo sapiens, UniProt Q6ZN32 1-361).
T7 sequence: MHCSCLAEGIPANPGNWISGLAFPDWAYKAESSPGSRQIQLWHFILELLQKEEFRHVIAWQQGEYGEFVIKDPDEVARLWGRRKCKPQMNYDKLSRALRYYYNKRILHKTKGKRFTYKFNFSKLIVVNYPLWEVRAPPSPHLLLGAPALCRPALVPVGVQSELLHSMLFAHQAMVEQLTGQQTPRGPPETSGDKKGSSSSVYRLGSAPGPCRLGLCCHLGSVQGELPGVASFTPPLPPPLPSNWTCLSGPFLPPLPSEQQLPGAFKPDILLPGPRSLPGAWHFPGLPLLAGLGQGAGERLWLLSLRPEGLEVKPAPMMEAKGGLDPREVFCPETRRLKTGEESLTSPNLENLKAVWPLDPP
As to conditions: protein: recombinant; tags: N-terminal GST; dsDNA, one strand shown. The gist of the method:
as §1

Another assay deals with T8, ETS2 (Homo sapiens, UniProt P15036 1-469).
T8 sequence: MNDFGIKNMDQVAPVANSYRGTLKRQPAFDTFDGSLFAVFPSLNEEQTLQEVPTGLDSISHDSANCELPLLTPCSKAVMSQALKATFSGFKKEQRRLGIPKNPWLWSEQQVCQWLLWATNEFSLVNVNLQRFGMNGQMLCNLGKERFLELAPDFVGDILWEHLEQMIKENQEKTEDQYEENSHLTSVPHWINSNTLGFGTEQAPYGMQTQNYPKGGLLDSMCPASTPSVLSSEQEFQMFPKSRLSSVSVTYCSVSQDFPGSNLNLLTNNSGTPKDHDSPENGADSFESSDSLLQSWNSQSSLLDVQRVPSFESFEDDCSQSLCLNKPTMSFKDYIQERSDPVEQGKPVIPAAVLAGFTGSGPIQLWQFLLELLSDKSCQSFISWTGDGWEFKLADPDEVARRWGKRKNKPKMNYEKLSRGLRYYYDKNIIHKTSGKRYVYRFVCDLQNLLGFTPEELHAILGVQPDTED
As to conditions: protein: recombinant; tags: N-terminal GST; dsDNA, one strand shown. The gist of the method: as §1

Another assay has as its target T9, SPDEF (Homo sapiens, UniProt O95238 1-335).
T9 sequence: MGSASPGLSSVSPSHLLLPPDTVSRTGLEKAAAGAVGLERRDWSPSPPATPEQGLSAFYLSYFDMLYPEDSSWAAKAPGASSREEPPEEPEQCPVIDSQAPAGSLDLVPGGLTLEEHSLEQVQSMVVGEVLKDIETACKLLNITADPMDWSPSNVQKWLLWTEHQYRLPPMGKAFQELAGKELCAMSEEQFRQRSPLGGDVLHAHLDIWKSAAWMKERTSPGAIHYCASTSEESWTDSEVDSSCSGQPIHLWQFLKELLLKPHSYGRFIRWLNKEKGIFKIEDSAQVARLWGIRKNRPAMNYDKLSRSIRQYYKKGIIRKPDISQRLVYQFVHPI
As to conditions: protein: recombinant; tags: N-terminal GST; dsDNA, one strand shown. The gist of the method:
as §1

The next assay has as its target T10, ETV7 (Homo sapiens, UniProt Q9Y603 1-341).
T10 sequence: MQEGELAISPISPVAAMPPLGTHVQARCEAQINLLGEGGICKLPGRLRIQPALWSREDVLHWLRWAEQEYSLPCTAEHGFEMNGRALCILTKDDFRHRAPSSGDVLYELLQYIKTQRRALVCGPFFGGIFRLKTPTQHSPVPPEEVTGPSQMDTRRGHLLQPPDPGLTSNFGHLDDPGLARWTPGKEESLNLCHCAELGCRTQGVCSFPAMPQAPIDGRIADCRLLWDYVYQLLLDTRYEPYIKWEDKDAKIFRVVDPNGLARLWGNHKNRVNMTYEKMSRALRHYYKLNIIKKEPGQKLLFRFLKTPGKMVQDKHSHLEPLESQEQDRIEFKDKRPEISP
As to conditions: protein: recombinant; tags: N-terminal GST; dsDNA, one strand shown. Put shortly:
as §1

The target in the next assay is T11, ELF5 (Homo sapiens, UniProt Q9UKW6-2 1-255).
T11 sequence: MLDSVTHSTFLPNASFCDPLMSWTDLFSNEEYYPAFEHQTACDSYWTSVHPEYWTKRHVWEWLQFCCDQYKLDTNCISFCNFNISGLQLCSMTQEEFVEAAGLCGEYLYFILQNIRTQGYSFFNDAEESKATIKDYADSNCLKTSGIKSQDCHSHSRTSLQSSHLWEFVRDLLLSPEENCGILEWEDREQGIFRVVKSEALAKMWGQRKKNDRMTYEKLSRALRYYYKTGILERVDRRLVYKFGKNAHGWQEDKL
As to conditions: protein: recombinant; tags: N-terminal GST; dsDNA, one strand shown. Put shortly:
as §1

The target of the next assay is T12, ETV3 (Homo sapiens, UniProt P41162-2 1-143).
T12 sequence: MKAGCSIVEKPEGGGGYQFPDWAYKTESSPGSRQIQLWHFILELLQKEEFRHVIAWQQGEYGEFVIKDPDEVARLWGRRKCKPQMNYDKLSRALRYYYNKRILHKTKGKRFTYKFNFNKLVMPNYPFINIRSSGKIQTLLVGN
As to conditions: protein: recombinant; tags: N-terminal GST; dsDNA, one strand shown. The gist of the method:
as §1

Another assay concerns the target ETV6 (Homo sapiens, UniProt P41212 1-452). As to conditions: protein: recombinant; tags: N-terminal GST; dsDNA, one strand shown. Put shortly: as §1

ETV6, sequence (P41212 whole entry): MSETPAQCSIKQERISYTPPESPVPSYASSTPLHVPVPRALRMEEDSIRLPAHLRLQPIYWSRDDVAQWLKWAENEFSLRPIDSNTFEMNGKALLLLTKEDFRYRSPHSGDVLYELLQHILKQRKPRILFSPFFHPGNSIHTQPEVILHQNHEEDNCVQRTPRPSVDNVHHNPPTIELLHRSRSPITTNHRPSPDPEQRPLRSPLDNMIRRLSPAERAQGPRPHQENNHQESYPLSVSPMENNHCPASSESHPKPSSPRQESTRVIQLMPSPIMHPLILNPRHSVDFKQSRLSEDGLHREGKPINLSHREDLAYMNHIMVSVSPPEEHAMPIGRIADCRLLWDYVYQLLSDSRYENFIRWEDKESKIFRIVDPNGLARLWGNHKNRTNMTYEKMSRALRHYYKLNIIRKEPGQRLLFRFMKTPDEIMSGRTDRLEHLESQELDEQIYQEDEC
CRX, sequence (O43186 whole entry): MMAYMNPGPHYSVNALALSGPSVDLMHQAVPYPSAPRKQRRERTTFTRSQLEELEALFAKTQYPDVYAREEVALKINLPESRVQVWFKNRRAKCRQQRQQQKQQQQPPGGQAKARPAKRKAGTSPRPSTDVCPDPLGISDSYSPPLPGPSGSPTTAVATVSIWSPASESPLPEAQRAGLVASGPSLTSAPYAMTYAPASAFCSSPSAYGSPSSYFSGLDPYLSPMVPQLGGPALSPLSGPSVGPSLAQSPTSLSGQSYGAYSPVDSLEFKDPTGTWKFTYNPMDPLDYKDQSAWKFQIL
ELF4, sequence (Q99607 whole entry): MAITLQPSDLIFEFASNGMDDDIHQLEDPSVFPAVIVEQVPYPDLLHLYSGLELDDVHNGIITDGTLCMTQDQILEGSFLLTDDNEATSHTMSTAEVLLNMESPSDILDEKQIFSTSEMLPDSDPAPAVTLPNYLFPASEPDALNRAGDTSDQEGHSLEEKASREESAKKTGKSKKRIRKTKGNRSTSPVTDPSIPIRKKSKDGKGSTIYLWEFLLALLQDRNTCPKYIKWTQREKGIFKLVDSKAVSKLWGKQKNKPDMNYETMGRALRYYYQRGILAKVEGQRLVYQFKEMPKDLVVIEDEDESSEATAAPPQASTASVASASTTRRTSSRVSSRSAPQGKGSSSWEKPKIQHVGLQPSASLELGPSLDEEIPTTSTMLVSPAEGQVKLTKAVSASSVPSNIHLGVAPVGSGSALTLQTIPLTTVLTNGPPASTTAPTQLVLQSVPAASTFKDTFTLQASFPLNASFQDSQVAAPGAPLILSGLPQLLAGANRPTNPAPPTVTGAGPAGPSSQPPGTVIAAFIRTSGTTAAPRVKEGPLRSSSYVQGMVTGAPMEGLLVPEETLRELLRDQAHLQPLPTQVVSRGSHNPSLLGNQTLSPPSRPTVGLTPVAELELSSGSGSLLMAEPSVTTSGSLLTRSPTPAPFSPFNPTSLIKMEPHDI
HSF1, sequence (Q00613 whole entry): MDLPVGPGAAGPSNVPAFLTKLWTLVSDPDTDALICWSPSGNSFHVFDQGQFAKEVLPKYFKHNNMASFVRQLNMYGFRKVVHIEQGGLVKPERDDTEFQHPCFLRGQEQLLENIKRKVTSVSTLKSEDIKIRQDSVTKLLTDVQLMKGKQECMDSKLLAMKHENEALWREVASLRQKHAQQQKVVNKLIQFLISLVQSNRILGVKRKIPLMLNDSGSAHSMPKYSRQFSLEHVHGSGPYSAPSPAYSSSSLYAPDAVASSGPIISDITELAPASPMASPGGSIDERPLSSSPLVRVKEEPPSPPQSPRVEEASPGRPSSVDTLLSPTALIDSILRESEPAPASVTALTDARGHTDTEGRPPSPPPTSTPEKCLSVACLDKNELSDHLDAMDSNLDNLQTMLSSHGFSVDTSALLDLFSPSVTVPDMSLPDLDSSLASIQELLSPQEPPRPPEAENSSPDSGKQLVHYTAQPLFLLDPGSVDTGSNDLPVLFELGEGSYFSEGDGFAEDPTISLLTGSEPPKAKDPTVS
ETV5, sequence (P41161 whole entry): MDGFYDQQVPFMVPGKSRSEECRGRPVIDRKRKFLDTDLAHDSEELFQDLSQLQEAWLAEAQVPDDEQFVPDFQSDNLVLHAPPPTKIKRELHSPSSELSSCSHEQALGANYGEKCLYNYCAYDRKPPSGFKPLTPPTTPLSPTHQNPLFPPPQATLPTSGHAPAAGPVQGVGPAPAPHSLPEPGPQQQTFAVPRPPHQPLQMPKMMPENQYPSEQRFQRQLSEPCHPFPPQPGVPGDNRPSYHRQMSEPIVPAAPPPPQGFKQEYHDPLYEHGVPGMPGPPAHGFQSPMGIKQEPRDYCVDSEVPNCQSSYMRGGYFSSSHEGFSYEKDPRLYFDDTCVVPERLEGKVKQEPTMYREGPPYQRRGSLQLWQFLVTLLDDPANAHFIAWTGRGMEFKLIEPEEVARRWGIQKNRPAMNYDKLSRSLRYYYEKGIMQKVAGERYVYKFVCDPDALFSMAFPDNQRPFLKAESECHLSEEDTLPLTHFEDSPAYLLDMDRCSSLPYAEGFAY
ETV1, sequence (P50549 whole entry): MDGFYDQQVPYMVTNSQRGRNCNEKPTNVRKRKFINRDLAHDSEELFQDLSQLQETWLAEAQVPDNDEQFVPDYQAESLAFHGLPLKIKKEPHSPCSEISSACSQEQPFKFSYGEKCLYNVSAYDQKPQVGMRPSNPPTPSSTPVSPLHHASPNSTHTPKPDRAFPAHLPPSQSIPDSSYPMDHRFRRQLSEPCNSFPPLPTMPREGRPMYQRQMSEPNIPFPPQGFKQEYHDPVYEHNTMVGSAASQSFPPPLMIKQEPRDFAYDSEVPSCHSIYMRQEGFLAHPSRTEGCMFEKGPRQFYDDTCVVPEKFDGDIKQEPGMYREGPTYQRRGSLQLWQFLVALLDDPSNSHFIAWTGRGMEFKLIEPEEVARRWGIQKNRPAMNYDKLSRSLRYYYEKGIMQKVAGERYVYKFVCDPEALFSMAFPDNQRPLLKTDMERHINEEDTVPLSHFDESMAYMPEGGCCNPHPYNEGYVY

For the sequence AAAATC, the binding signal with FEV was 1.19 fold enrichment (6-mer frequency, TF over GST control); in the assay with ETV5 it was 1.19 fold enrichment (6-mer frequency, TF over GST control); with HSF1 it was 1.51 fold enrichment (6-mer frequency, TF over GST control); with SPIC, 1.07 fold enrichment (6-mer frequency, TF over GST control); with ELF4, 1.23 fold enrichment (6-mer frequency, TF over GST control); in the assay with ELK4 it was 1.05 fold enrichment (6-mer frequency, TF over GST control). Also, the binding signal with ETV2 is 1.28 fold enrichment (6-mer frequency, TF over GST control); in the assay with ELF3 it was 1.11 fold enrichment (6-mer frequency, TF over GST control); with CRX, 1.62 fold enrichment (6-mer frequency, TF over GST control); in the assay with ETV1, 1.12 fold enrichment (6-mer frequency, TF over GST control); with ERF, 1.17 fold enrichment (6-mer frequency, TF over GST control); with ETV3L it was 1.18 fold enrichment (6-mer frequency, TF over GST control). The binding signal was 1.14 fold enrichment (6-mer frequency, TF over GST control) with ETS2; 1.2 fold enrichment (6-mer frequency, TF over GST control) with SPDEF; 1.16 fold enrichment (6-mer frequency, TF over GST control) with ETV7; 1.15 fold enrichment (6-mer frequency, TF over GST control) with ELF5; 1.13 fold enrichment (6-mer frequency, TF over GST control) in the assay with ETV3; 1.19 fold enrichment (6-mer frequency, TF over GST control) in the assay with ETV6.
